Screening results: PubChem, National Center for Advancing Translational Sciences (NCATS)
Compounds with a hit are over-represented: about 17% of the library has one in this group of screens.
DT40 TDP1 no CPT: qHTS for Inhibitors of human tyrosyl-DNA phosphodiesterase 1 (TDP1): qHTS in cells in absence of CPT; DT40 Tdp1-/- hTDP1 cells, no CPT, ATP luminescence, 48 h; Potency, µM (titrated, usually from 46.2 µM), for inactives: at the highest dose activity change, negative = growth inhibition, usual class: inhibitors; actives 15% (n = 420,000); AID 686978, 2013; note: % is set by controls: 0 for no effect and ±100 for the full control effect; nearly all actives have a fitted effect of over 55% in size
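Stably hTDP1-transfected Tdp1-null chicken DT40 cells were treated with library compounds minus camptothecin and grown for at least 48 hr at 37 °C, after which cellular ATP was quantified by luminescence.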
ATXN2 expr inh: reduces ATXN2 reporter expression in HEK-293 cells; HEK-293 ATXN2-luciferase reporter, luminescence, 24 h; Potency, µM (highest dose often 57 µM), without a hit: top-dose activity change, negative = inhibition, usual class: inhibitors; actives 0.72% (n = 360,000); AID 1745845; note: % is set by controls: 0 for no effect and ±100 for the full control effect; nearly all actives have a fitted effect of over 55% in size
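qHTS (up to 57 uM final) was run with 24 h compound exposure of reporter cells at 37 °C. Each well was multiplexed: SteadyGlo luminescence measured ATXN2-luciferase expression after a fluorogenic Gly-Phe-AFC viability readout (25 uM final).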
TDP1 cell CPT: DT40-hTDP1 cell growth loss with CPT. chicken DT40 Tdp1-/-;hTDP1 cells + 20 nM CPT, ATP luminescence, 48 h. Potency, µM (series often up to 46.2 µM), for the others: at the top dose activity change, negative = growth inhibition, actives largely listed as inhibitors. AID 686979. actives 12% (n = 420,000); note: % is set by controls: 0 for no effect and ±100 for the full control effect; nearly all actives have a fitted effect of over 55% in size
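Chicken DT40 Tdp1-/- cells stably complemented with human TDP1 were seeded at 400 cells/well in medium containing 20 nM camptothecin, exposed to pin-transferred compounds, and grown at 37 °C for at least 48 hr. Viability was read as ATP luminescence.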
ATXN viability: reduces viability in counter-screen for ATXN expression inhibitors. S2 cells (HEK-293 line with an ATXN2-luciferase reporter) viability, CellTiter-Fluor protease fluorescence, 24 h. Potency, µM (top dose mostly 56.7 µM), actives largely listed as cytotoxic. actives 0.49% (n = 400,000); note: nearly all actives have a fitted effect of over 40% in size
TGFb SMAD3 inh: inhibitors of TGF-b signaling; AID 588855; HepG2 CAGA-GFP TGF-b/SMAD3 reporter, GFP fluorescence, 18 h; TGF-beta stimulated, 500 pg/mL final; actives 1.2% (n = 410,000); Potency, µM (highest dose often 46.1 µM), for inactives: top-dose activity, negative = inhibition, actives largely listed as inhibitors; note: % is set by controls: 0 for no effect and ±100 for the full control effect; nearly all actives have a fitted effect of over 65% in size
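HEPG2 CAGA-GFP reporter cells (1000/well, DMEM with 1% FBS) received compounds, then recombinant TGF-beta at 500 pg/mL final for 18 hours at 37 degrees C. Per-cell GFP summed per well was normalised to unstimulated and stimulated DMSO controls before curve fitting.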
HepG2 tox: kills HepG2 cells in TGF-b inhibitor counter-screen; HepG2 CAGA-GFP viability, ATP luminescence, 18 h; Potency, µM (top dose mostly 46.1 µM), for inactives: top-dose activity change, negative = cytotoxicity, usual class: cytotoxic; actives 0.76% (n = 410,000)
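CellTiter-Glo luminescence gave cytotoxicity after 18 hours at 37 degrees C. The cells were HepG2 CAGA-GFP in 1% FBS DMEM, stimulated with 500 pg/mL TGF-beta after compound addition. %Activity was normalised to no-cell wells (complete cell-killing) and DMSO (no toxicity), and curves were fitted and classified.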
Starred values were filed as active, the others as inactive; i = inactive; ? = inconclusive; . = no result shown; [ ] = dose if it differs, or a comment. Calls come from the whole dose curve; as a rule, active = well fitted curve in the direction sought with a large enough effect; inconclusive = small, poorly fitted or top-dose-only effect, or another doubt; inactive = no such curve, though single readings can be large; an effect the other way counts as inactive or inconclusive. Potency is the fitted concentration of half-maximal effect.

SMILES | DT40 TDP1 no CPT | ATXN2 expr inh | TDP1 cell CPT | ATXN viability | TGFb SMAD3 inh | HepG2 tox
CCc1ccc(NC(=O)CSc2nc3cc(C(=O)OC)ccc3c(=O)n2Cc2ccco2)cc1 | 10µM* | 5% | 16µM* | i | -5% | -1%
COc1ccc(S(=O)(=O)c2nnn(-c3ccc(C(C)C)cc3)c2C)cc1 | 15µM* | 7% | 15µM* | i | -26% | -26%
Cc1ccc([C@@H]2CC=C(C(=O)O)CN2S(=O)(=O)c2ccc(C)cc2)cc1 | 0% | 5% | -2% | i | 2% | 5%
CC(=O)NC(CC(=O)OCC(=O)N1CCc2ccccc21)c1ccccc1 (centres undefined) | 9% | . | 10% | i | -2% | -1%
CN(C)CCC(=O)c1ccc2c(c1)OCO2 | 3.7µM* | 6% | 3.7µM* | i | ? | -77%
O=C(NCCN1CCCC1)c1ccc2c(c1)N(Cc1cccc(Cl)c1)C(=O)c1ccccc1S2(=O)=O | 5% | -3% | ? | i | 5% | -18%
NC(=S)NN=C1c2ccccc2-c2ccccc21 | 2.9µM* | . | 5.2µM* | 1.4µM* | 6.3µM* | -111%
CC(C)c1ccc(Nc2ncnc3c2c(-c2ccccc2)cn3-c2ccccc2)cc1 | ? | . | 3.7µM* | . | -1% | -2%
Cc1ccc(CNC(=O)C(N=C2NS(=O)(=O)c3ccccc32)C(C)C)cc1 (centres undefined) | 1% | 7% | -20% | ? | 0% | -3%
CC1=CC2=NC(=O)CC(C)(C(=O)N(CC(=O)NC3CCCC3)c3cc(C)cc(C)c3)N2C=C1 (centres undefined) | 21µM* | . | 13µM* | i | 4% | -6%
COc1ccc(-c2ccc3c(c2)S(=O)(=O)c2cccc(C(=O)N4CCN(c5c(Cl)cncc5Cl)CC4)c2C3=O)cc1OC | 5.2µM* | -7% | 5.8µM* | i | -7% | -23%
CCCCC[C@H]1CN(Cc2ccc(OC)cc2)C(=O)[C@@H]1CC(=O)NCc1ccccc1 | 11µM* | 0% | 12µM* | ? | ? | -67%
COc1ccc(NC(=O)C(NS(=O)(=O)c2cccc3nsnc23)C(C)C)cc1OC (centres undefined) | -3% | 8% | -7% | i | -6% | 8%
Cc1ccc(C2=N/C(=C/N3CCOCC3)C(=O)O2)cc1 | -10% | 39% | -14% | i | 13% | -12%
CCc1ccc(OC(C)C(=O)N2CCC(c3nc4ccccc4s3)CC2)cc1 (centres undefined) | 16µM* | 0% | 18µM* | ? | ? | -27%
CS(=O)(=O)N(CC(=O)N1CCCC1)C1CCCCC1 | 4% | . | 1% | i | -2% | 4%
Cc1ccc(S(=O)(=O)NC(C)(C)CN2CCC(Cc3ccccc3)CC2)cc1 | 18µM* | -26% | 16µM* | i | 18µM* | -26%
O=C1CC/C=C\C[C@@H](CC(=O)N(CCO)Cc2ccccc2)C(=O)NC[C@@H](c2ccccc2)O1 | -26% | 3% | -2% | i | -10% | 1%
Cn1c(=O)c2c(nc(NCc3ccco3)n2CC(O)COc2ccccc2)n(C)c1=O (centres undefined) | 9.2µM* | 4% | ? | i | -25% | -27%
COc1cccc(N2CCN(C(=O)c3nc(-c4ccc(Cl)cc4)n4c3CCCCC4)CC2)c1 | ? | -36% | ? | ? | 16µM* | -38%
COc1ccc(/C=C2\SC(=Nc3ccccc3OC)NC2=O)cc1 | ? | -20% | 23µM* | i | 4% | -39%
